# Source: PubChem (National Center for Advancing Translational Sciences (NCATS))
# TGFb inhibitor: inhibitors of TGF-b signaling; HepG2 CAGA-GFP TGF-b/SMAD3 reporter, GFP fluorescence, 18 h; TGF-beta stimulated, 500 pg/mL final; Potency, µM (titrated, usually from 46.1 µM), without a hit: top-dose activity, negative = inhibition, usual class: inhibitors; actives 1.2% (n = 410,000); AID 588855; note: potency is the fitted concentration of half-maximal effect; % is set by controls: 0 for no effect and ±100 for the full control effect; nearly all actives have a fitted effect of over 65% in size
#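 HEPG2 CAGA-GFP, 1000 cells/well; 2 h settle, 37 C; cpd via pin tool; TGF-b 500 pg/mL final; 18 h, 37 C; GFP imaging ex488/em500-530; %Activity normalised to -TGF-b and +DMSO controls; CRC fit, curve class.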
# DT40 TDP1 CPT: DT40-hTDP1 cell growth loss with CPT; chicken DT40 Tdp1-/-;hTDP1 cells + 20 nM CPT, ATP luminescence, 48 h; Potency, µM (top dose mostly 46.2 µM), without a hit: top-dose activity change, negative = growth inhibition, hits mostly inhibitors; actives 12% (n = 420,000); AID 686979; note: potency is the fitted concentration of half-maximal effect; % is set by controls: 0 for no effect and ±100 for the full control effect; nearly all actives have a fitted effect of over 55% in size
#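 Cell growth measured by CellTiter-Glo luminescence after a minimum 48 h, 37 C compound exposure with 20 nM CPT in Tdp1-knockout DT40 cells stably expressing hTDP1, seeded 400/well; qHTS titration format.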
# TDP1 block: inhibitors of human tyrosyl-DNA phosphodiesterase TDP1; AID 485290; Q9NUW8; recombinant TDP1, AlphaScreen DNA substrate cleavage; Potency, µM (highest dose often 130 µM), for the others: at the top dose activity change, negative = inhibition, usual class: inhibitors; actives 0.28% (n = 350,000); note: potency is the fitted concentration of half-maximal effect; % is set by controls: 0 for no effect and ±100 for the full control effect; nearly all actives have a fitted effect of over 40% in size
# Target sequence (Q9NUW8 whole entry, looked up): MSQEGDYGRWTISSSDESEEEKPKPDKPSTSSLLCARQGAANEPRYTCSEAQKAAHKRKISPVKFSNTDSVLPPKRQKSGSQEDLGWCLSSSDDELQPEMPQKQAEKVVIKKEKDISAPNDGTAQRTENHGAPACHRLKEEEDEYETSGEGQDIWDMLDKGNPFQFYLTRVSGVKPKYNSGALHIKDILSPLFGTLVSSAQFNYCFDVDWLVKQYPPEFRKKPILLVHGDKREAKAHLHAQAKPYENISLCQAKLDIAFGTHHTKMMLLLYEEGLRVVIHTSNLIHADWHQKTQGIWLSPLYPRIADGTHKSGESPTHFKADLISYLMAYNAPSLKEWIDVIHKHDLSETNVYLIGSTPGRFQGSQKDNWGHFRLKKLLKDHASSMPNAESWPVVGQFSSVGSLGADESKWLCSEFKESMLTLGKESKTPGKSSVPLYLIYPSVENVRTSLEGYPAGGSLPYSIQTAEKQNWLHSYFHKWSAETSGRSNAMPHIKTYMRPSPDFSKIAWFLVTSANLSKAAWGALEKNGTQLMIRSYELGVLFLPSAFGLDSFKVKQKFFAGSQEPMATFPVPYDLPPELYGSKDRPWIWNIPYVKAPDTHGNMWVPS
#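 Tdp1 1 nM final; 15 min RT w/ cpd; substrate 15 nM, 5 min; beads 10 ug/ml, 10 min; AlphaScreen read. Neg ctrl: no enzyme.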
# TDP1 cell noCPT: qHTS for Inhibitors of human tyrosyl-DNA phosphodiesterase 1 (TDP1): qHTS in cells in absence of CPT. DT40 Tdp1-/- hTDP1 cells, no CPT, ATP luminescence, 48 h. Potency, µM (titrated, usually from 46.2 µM), inactives show at the top dose activity change, negative = growth inhibition, hits mostly inhibitors. actives 15% (n = 420,000). AID 686978, 2013; note: potency is the fitted concentration of half-maximal effect; % is set by controls: 0 for no effect and ±100 for the full control effect; nearly all actives have a fitted effect of over 55% in size
#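 Chicken DT40 Tdp1-/- cells complemented with human TDP1, screened without camptothecin (DMSO vehicle only), 400 cells/well. Compounds pin-transferred, cells incubated at 37 °C for at least 48 hr. Growth read as ATP-dependent luminescence (CellTiter-Glo, 30 min at RT).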
# IL1B secr inh: inhibitors of inflammasome signaling (IL-1 beta secretion). THP-1 LPS/ATP IL-1B secretion, AlphaLISA, 16 h; hits give low values. activity change, % at 57.5 µM. actives 4.7% (n = 360,000). AID 743279; in the data active = activity change below about -50%; inconclusive = mostly about -30% to -49%; note: % is set by controls: 0 for no effect and ±100 for the full control effect
#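 Secreted IL-1B measured by AlphaLISA bead assay after 16 h compound exposure of THP-1 cells; compounds (final up to 57.5 uM) added 1 h before LPS (250 ng/mL) and ATP (1.25 mM) stimulation; lower signal means less secretion.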
# HepG2 tox: kills HepG2 cells in TGF-b inhibitor counter-screen; Potency, µM (doses to about 46.1 µM), inactives show at the highest dose activity change, negative = cytotoxicity, hits mostly cytotoxic; HepG2 CAGA-GFP viability, ATP luminescence, 18 h; actives 0.76% (n = 410,000); AID 588856; note: potency is the fitted concentration of half-maximal effect
#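 HepG2 CAGA-GFP cells (1000/well, DMEM with 1% FBS) received compound, then TGF-beta at 500 pg/mL final, and were incubated 18 hours at 37 degrees C. Viability was read by CellTiter-Glo luminescence. Media-only wells were set as complete cell-killing and DMSO as no toxicity.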
# * hit, by the source's call; ? = inconclusive; · = no result given; [ ] = remark or other dose. An excerpt weighted towards active compounds, which were near 19% of everything screened. Unless noted, calls come from the whole dose curve; as a rule, active = well fitted curve in the direction sought with a large enough effect; inconclusive = small, poorly fitted or top-dose-only effect, or another doubt; inactive = no such curve, though single readings can be large; an effect the other way counts as inactive or inconclusive.
SMILES,TGFb inhibitor,DT40 TDP1 CPT,TDP1 block,TDP1 cell noCPT,IL1B secr inh,HepG2 tox
O=C(N/N=C/C(Br)=C/c1ccccc1)c1ccncc1,?,1.6µM*,5%,1.6µM*,-84*,-61%
CN1CCCC(n2nc(Cc3ccc(Cl)cc3)c3ccccc3c2=O)CC1 (centres undefined),-1%,13µM*,2%,21µM*,?,-41%
c1ccc(Oc2ccc(-c3ccnc4nc(N5CCOCC5)nn34)cc2)cc1,-20%,15µM*,3%,16µM*,-68*,-15%
CCOc1ccc(NC(=O)CC2C(=O)N(c3cccc(C)c3)C(=O)N2Cc2cccs2)cc1 (centres undefined),-21%,?,3%,21µM*,·,-37%
COc1ccc(NC(=O)C[C@H]2C(=O)N(c3ccc(OC)cc3)C[C@@H]2c2ccc(Br)cc2)cc1,-1%,?,·,23µM*,-26,-35%
O=c1cc(-c2ccccc2)n2c(SCc3c(F)cccc3Cl)nnc2[nH]1,-5%,2%,3%,-5%,·,0%
Cc1ccc(Cl)cc1NC(=O)Nc1nnc(N2CCCC(C)C2)s1 (centres undefined),-7%,-2%,9%,-17%,·,3%
c1ccc(-c2csc3ncnc(Sc4nnnn4-c4ccccc4)c23)cc1,11µM*,?,·,10µM*,·,-85%
COc1ccc(CCN(C)C(=O)c2cc(-c3ccccc3)nc3ccc(C)cc23)cc1OC,5%,?,6%,?,-23,18%
CCOC(=O)C1(Cc2cccc(Cl)c2)CCCN(C(=O)c2ccco2)C1 (centres undefined),-24%,?,0%,?,9,-20%
CCn1c2c(c(=O)n3ncc(C(=O)N4CCN(c5ccc(C(C)=O)cc5)CC4)c13)CN(Cc1ccc(OC)cc1)CC2,?,4.1µM*,4%,2.6µM*,·,-19%
COc1cc(CNc2ncnc3c2ncn3[C@H]2CN(Cc3cccc(C(F)(F)F)c3)C[C@@H](COC(C)=O)O2)cc(OC)c1OC,-13%,?,·,?,0,4%
Cc1nn(C)cc1CN(C)Cc1c(C(=O)N(C)Cc2ccccc2)nc2ccccn12,8%,?,6%,?,18,0%
O=C(Cn1cnc2sc(-c3ccccc3)cc2c1=O)NCc1ccco1,27%,6.5µM*,·,5.8µM*,16,0%
O=C1CCC(/C=C/c2ccccc2)=NN1Cc1ccc(F)cc1,-3%,-25%,-5%,?,-18,-2%
COc1cc(C(O)c2nc(-c3cccc4cccnc34)cs2)ccc1F (centres undefined),0%,?,·,?,0,-8%
CCN(CC)Cc1c(O)ccc2c(=O)c(-c3ccccc3)coc12,0%,9.2µM*,·,?,-12,-4%
CCOC(=O)c1cc2c(=O)n3ccccc3nc2n(C(C)C)c1=NC(=O)c1c(-c2c(F)cccc2Cl)noc1C,-13%,8.2µM*,3%,8.2µM*,-3,-11%
COc1ccc2nc(NC(=O)Nc3cccc4ccccc34)sc2c1,-21%,?,2%,18µM*,9,-33%
COCCN(Cc1ccco1)C(=O)c1cc2c(Cl)nc3ccc(C)cc3c2s1,0%,?,1%,?,·,1%
Cc1nnc(CN(C)c2ncnc3ccc(-c4ccc5c(c4)OCO5)cc23)o1,·,·,-2%,·,·,·
CC(C)c1ccc(CNc2ncccn2)cc1,-4%,-16%,·,-21%,-12,14%
O=C(NCCNc1ccc([N+](=O)[O-])cc1C(F)(F)F)c1ccc(F)cc1,3%,?,3%,?,-1,-13%
O=c1c2ccccc2nc(/C=C/c2ccc(Cl)cc2)n1CCO,-23%,21µM*,5%,?,-74*,-3%
Fc1ccccc1NC(=S)NCCc1cccc(Cl)c1,0%,8.2µM*,1%,7.3µM*,-88*,-32%
SMILES,TGFb inhibitor,DT40 TDP1 CPT,TDP1 block,TDP1 cell noCPT,IL1B secr inh,HepG2 tox
NC(=O)C1(N2CCCCC2)CCN(CC(=O)Nc2ccccc2Sc2ccccc2)CC1,?,?,4%,?,-79*,-44%
CCNC(=O)c1c2c(nc3ccccc13)C(=O)N(C1CCCCC1)C2,?,-19%,11%,-19%,·,0%
Cc1ccc(C(=O)N2N=C(c3cccc(NS(C)(=O)=O)c3)CC2c2cccs2)cc1 (centres undefined),?,?,·,?,-7,-33%
O=C(NCc1ccc2c(c1)OCO2)Nc1cccc(Cl)c1,?,-5%,1%,-2%,-19,-36%
COc1cccc(NC(=O)NNC(=O)c2ccc3c(c2)NC(=O)C(C)(C)O3)c1,31%,-5%,·,-7%,11,12%
O=C(COC(=O)c1ccccc1Br)Nc1cccnc1Cl,11%,-9%,-18%,-2%,0,-1%
O=C(Nc1ccccc1C(F)(F)F)N1CCOc2ccc(Cl)cc21,0%,10%,8%,2%,·,-30%
Cc1ccc(S(=O)(=O)C(CNS(=O)(=O)c2ccc(F)c(C(F)(F)F)c2)c2ccco2)cc1 (centres undefined),?,?,-5%,?,·,-55%
CCOc1ccccc1C(=O)N/N=C/c1coc2ccc(C)cc2c1=O,0%,18µM*,35µM*,?,85,-3%
COc1cc(/C=C/c2cc[n+](C)cc2)ccc1OCC(=O)Nc1ccc(Cl)c(Cl)c1,?,?,·,?,-89*,-6%
CCOC(=O)[C@]12CCC=C1N(Cc1ccc3c(c1)OCO3)C(=O)[C@H](CC(=O)NCCc1ccccc1OC)C2,·,?,·,?,0,·
Nc1sccc1C(=O)NCc1ccccc1,·,-116%,·,15µM*,7,·
O=C(N/C(=C\c1ccc([N+](=O)[O-])cc1)C(=O)N1CCCCC1)c1ccccc1,-5%,?,0%,?,13,-4%
COc1ccc(-c2nc(CN3CCN(C(=O)c4ccco4)CC3)c(C)o2)c(OC)c1C,?,?,4%,18µM*,-5,-24%
COc1cc2c(cc1OC)C1Cc3ccc(OC)c(OC)c3CN1CC2 (centres undefined),-2%,?,3%,7.3µM*,-1,2%
CCOC(=O)C1(CCCc2ccccc2)CCN(Cc2cn(CC)nc2C)CC1,-29%,?,-5%,?,-77*,-32%
